The values that follow come from PubChem BioAssay (NCATS).

The nature of test [1]: Primary fluorescence-based thiol-reactive (MSTI) qHTS assay for identification of artifact compounds. (AID 1845221). Further: nearly all actives have a fitted effect of over 65% in size. Further: potency means the concentration at half of the fitted maximal effect.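 On activity change, negative = thiol reactive: series mostly up to about 54 µM; thiol-reactive compounds lower the probe fluorescence signal.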 Summed up:
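MSTI probe at 4 uM final in 2% DMSO/PBS pH 7.4; compounds, 1 h at room temperature in dark. Fluorescence Ex/Em 525/598 nm, normalised to Acetyl-MSTI and MSTI, fitted to 4-parameter Hill.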
(In general: In qHTS, concentration-response curves come from the screen itself.)

Test [2] relates to Nanoluciferase (engineered Oplophorus gracilirostris luciferase). Put plainly: Primary Nanoluciferase (NLuc) qHTS assay for identification of artifact compounds. (AID 1845222).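 Further: series mostly up to about 54 µM; 0% = DMSO and -100% = no enzyme.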 Summed up:
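Luminescence read-out of secreted NLuc in S16 cell conditioned medium (1:55); compounds tested with 15 min RT preincubation, then Nano-Glo substrate 1:100, 5 min. % inhibition vs no-enzyme and DMSO controls, 4-parameter Hill fit.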

The nature of test [3]: Primary redox qHTS assay for identification of artifact compounds. (AID 1845223).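 Further: 0% = DMSO and 100% = reference compound.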 Summed up:
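Redox-cycling detection via DTT (250 uM final) oxidation coupled to Amplex Red (25 uM)/HRP (250 mU/mL) in HBSS. 15 min preincubation plus 30 min after DTT, room temperature. Ex/Em 525/598 nm; 4-parameter Hill fit against DMSO and 10 uM DA3003.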

Molecules are shown by their SMILES. Unmarked numbers belong to inactive results. Results filed as inconclusive are left out. Activity calls are given as the source filed them. The call rests on the fitted dose curve; in most records, active means well fitted curve in the direction sought with a large enough effect; inconclusive means small, poorly fitted or top-dose-only effect, or another doubt; inactive means no such curve, though single readings can be large; an effect the other way counts as inactive or inconclusive.

With `CC(=C/C(=O)O)/C=C/[C@]1(O)[C@@]2(C)CO[C@]1(C)C[C@H](O[C@@H]1O[C@H](CO)[C@@H](O)[C@H](O)[C@H]1O)C2`, the Potency in test [1] is 9.22 µM (active). In test [2], the Potency entry is “inactive”.

As to `C[C@@H]1O[C@@H](O[C@H]2[C@H](OC(=O)[C@]34CCC(C)(C)C[C@H]3C3=CCC5[C@@]6(C)C[C@H](O)[C@H](O[C@@H]7O[C@H](CO)[C@@H](O[C@@H]8O[C@H](CO)[C@@H](O)[C@H](O)[C@H]8O)[C@H](O)[C@H]7O)[C@@](C)(CO)C6[C@H](O)C[C@@]5(C)[C@]3(C)C[C@H]4O)OC[C@H](O)[C@@H]2O)[C@H](O)[C@H](O)[C@H]1O[C@@H]1OC[C@@H](O)[C@H](O[C@@H]2OC[C@](O)(CO)[C@H]2O)[C@H]1O` (some centres not stated), in test [1], the activity change, negative = thiol reactive is -12.6% [at 11.5 µM]. In addition, the activity, negative = inhibition in test [2] is 2.77% [at 11.6 µM].

Consider `CC1(C)OC(=O)C(OCC2CC2)=C1c1ccc(S(C)(=O)=O)cc1`, for which the Potency result in test [1] and in test [2] was “inactive” each time.

As for `O=C1C[C@@H](c2ccc(O)cc2)Oc2cc(O)ccc21`, the Potency result in test [1], in test [2] and in test [3] was “inactive” each time.

Consider `COC(=O)C[C@@H]1C(C(=O)O)=CO[C@@H](O[C@@H]2O[C@H](CO)[C@@H](O)[C@H](O)[C@H]2O)/C1=C\COC(=O)/C=C\c1ccccc1`, for which the Potency entry in test [1], in test [2] and in test [3] was “inactive” throughout.

For the compound `Oc1ccc([C@H]2COc3cc(O)ccc3C2)cc1`, the Potency entry in test [1] and in test [2] was “inactive” throughout.

As to `CC(=O)O[C@@H]1[C@@H](OC(=O)/C=C/c2ccccc2)[C@H](C)O[C@@H](O[C@H]2[C@@H]3C=CO[C@@H](O[C@@H]4O[C@H](CO)[C@@H](O)[C@H](O)[C@H]4O)[C@@H]3[C@@]3(CO)O[C@@H]23)[C@@H]1OC(C)=O`, the Potency entry in test [1], in test [2] and in test [3] was “inactive” in each case.
